Compound activity as filed in PubChem BioAssay.
In the library only some 2.5% were active in any assay of this set; here they are far more common.
UBC9 SUMO inh – inhibitors of human SUMOylation (UBC9); 290,000 tested, 0.36% active; P63279; inhibition, % at 35 µM; HTRF SUMOylation assay, SAE1/SAE2 + UBC9, in vitro; in the data active means inhibition above about 50%, passing the limit was not always enough
Target sequence (P63279 whole entry, looked up): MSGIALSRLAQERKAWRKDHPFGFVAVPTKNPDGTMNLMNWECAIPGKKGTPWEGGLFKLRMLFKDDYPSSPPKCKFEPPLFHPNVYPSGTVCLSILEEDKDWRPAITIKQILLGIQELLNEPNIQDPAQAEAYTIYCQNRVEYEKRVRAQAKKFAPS
PHOSPHO1 inh – blocks human PHOSPHO1 phosphatase activity; Q8TCT1; AID 1565; recombinant PHOSPHO1, absorbance phosphatase assay; inhibition, % at 13.3 µM; 290,000 tested, 1.1% active; in the data active means inhibition above about 60%
M18AAP inhibitor – PfM18AAP enzyme inhibition; 290,000 tested, 1.2% active; AID 1822; recombinant PfM18AAP, H-Glu-NHMec fluorogenic cleavage; inhibition, % at 7.35 µM;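 active means inhibition above the campaign mean inhibition over all tested compounds plus 3 SD, cut at about 28% in these data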;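 further: 0% = plate median of test compound wells and 100% = 2 mM ZnCl2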
G6PDH CS – counter-screen for G6PDH assay hits: L. mesenteroides G6PDH inhibition; Purified L. mesenteroides G6PDH, diaphorase/resazurin coupled fluorescence, 45 min; inhibition, % at 5 µM; 200,000 tested, 0.12% active; in the data active means inhibition above about 50%
HDAC3 inh – inhibitors of human histone deacetylase 3; O15379; recombinant HDAC3, fluorogenic peptide/trypsin coupled, fluorescence; inhibition, % at 8.3 µM; 320,000 tested, 0.15% active; AID 2718; in the data active means inhibition above about 26%, passing the limit was not always enough
Target sequence (O15379 whole entry, looked up): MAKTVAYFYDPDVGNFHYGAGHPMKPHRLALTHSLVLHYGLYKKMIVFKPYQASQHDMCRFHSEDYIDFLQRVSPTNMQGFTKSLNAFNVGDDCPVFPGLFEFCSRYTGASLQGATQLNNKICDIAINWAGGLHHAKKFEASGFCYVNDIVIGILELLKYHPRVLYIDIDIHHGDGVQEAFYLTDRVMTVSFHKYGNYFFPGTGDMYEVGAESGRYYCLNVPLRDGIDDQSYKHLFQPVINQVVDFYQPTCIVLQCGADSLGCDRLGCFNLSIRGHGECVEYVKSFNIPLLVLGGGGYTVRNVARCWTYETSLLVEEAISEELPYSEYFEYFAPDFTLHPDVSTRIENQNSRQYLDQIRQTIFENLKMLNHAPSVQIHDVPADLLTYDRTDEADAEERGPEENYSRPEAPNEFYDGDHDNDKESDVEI
p97 ATPase inh – blocks human p97 ATPase activity; 220,000 tested, 0.42% active; inhibition, % at 8 µM; P55072; AID 1481; recombinant p97 ATPase, Kinase-Glo ATP luminescence, 3 h; in the data active means inhibition above about 15%;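 further: 0% = DMSO vehicle and 100% = wells lacking enzyme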
Numbers without * were called inactive; ? = inconclusive; . = not tested or not shown.

SMILES	UBC9 SUMO inh	PHOSPHO1 inh	M18AAP inhibitor	G6PDH CS	HDAC3 inh	p97 ATPase inh
Oc1ccc(-c2cn3c(n2)SCC3)cc1	-1	98*	-2	0	-4	5
O=C(Nc1ccccc1)c1nnsc1S(=O)c1ccc(Cl)cc1 (centres undefined)	22	93*	-114	-1	6	6
CCn1c(SCC(=O)Nc2ccc(N(C)C)cc2)nnc1-c1cccc(C)c1	13	79*	12	-2	-2	-9
Cc1ccccc1Nc1nnc(SCC(=O)NC(=O)NCc2ccco2)s1	25	82*	-1	1	-2	1
O=C(NC(=S)Nc1ccc(Cc2ccncc2)cc1)c1ccccc1F	-8	63*	-2	6	-1	0
CC(C)(C)OC(=O)C[C@H]1C/C=C\C[C@H](CC(=O)N[C@H](CO)Cc2ccccc2)C(=O)N[C@@H](Cc2ccccc2)COC1=O	.	.	.	.	-3	.
Cc1nc2sc(C(c3ccco3)N3CC(C)OC(C)C3)c(O)n2n1 (centres undefined)	4	103*	4	12	6	5
COc1cccc(N2C(=O)CC(Nc3ccc(N4CCOCC4)cc3)C2=O)c1 (centres undefined)	-9	28	29*	5	1	6
COc1ccccc1-n1cnnc1SCC(=O)c1cc(C)n(Cc2cccs2)c1C	9	63*	3	4	-2	-5
COc1ccccc1-c1cnn2c(NC3CCCC3)cc(C)nc12	7	46	2	.	7	.
Cc1nn(-c2ccccc2)c2sc(C(=O)NNC(=O)COc3cccc4ccccc34)cc12	3	46	1	8	2	5
CC(=O)c1ccccc1OCCCCN1CCCCC1	15	55	2	.	5	.
CC(NC(=O)c1ccc(OC2CCN(Cc3ccccn3)CC2)cc1)c1nccs1 (centres undefined)	-6	23	-5	.	3	.
CCn1c(N2CCN(CC(=O)c3c(C)n(C)c4ccc(OC)cc34)CC2)nc2c1c(=O)[nH]c(=O)n2C	18	30	-2	.	7	11
CCCCNC(=O)c1cn(C)c2ccc(S(=O)(=O)N3CC(C)CC(C)C3)cc2c1=O (centres undefined)	11	2	0	.	8	.
COc1ccc(CC(=O)NCc2ccc(F)cc2)cc1S(=O)(=O)N1CCOCC1	.	.	.	.	-1	.
COc1cccc(NC(=O)CCNC(=O)N2CC(=O)Nc3ccccc32)c1	-1	26	-1	.	1	.
Cc1cc(S(=O)(=O)N2CCCC(N(C)CCc3ccccn3)C2)c(C)s1 (centres undefined)	8	75*	6	.	-1	.
CC(C)[C@H](NS(=O)(=O)c1cccc(C(F)(F)F)c1)C(=O)OCC(=O)NC(=O)NCc1ccco1	.	.	.	.	-6	.
CCOC(=O)c1cn2nc(Oc3ccc(C#N)cc3)ccc2n1	21	32	-5	.	-2	3
N#CC1=C2SCN(Cc3ccco3)CN2C(=O)CC1c1ccc(Cl)cc1 (centres undefined)	10	76*	27	29	12	9
CCOc1cccc(-c2nnc3sc(-c4ccco4)nn23)c1	29	64*	-4	3	6	-2
S=c1[nH]ncn1/N=C/c1ccccn1	8	98*	21	12	15	-2
N#Cc1ccc(Oc2c(Cl)cncc2Cl)cc1	13	24	7	.	-3	.
CC1(C(=O)OCC(=O)Nc2nnc(-c3ccccc3)o2)CC1(Cl)Cl (centres undefined)	.	.	.	.	-4	.
SMILES	UBC9 SUMO inh	PHOSPHO1 inh	M18AAP inhibitor	G6PDH CS	HDAC3 inh	p97 ATPase inh
O=C(Nc1ccccc1)c1ccc(Br)c(S(=O)(=O)Nc2ccccn2)c1	10	53	2	.	?	.
CC(Oc1ccccc1)C(=O)Nc1cccc([N+](=O)[O-])c1 (centres undefined)	1	60*	-2	6	-1	2
Cc1ccc(C)c(NC(=S)c2ccc3ccccc3n2)c1	-20	-14	-11	5	-5	-2
Cc1ccc(NC(=O)c2c(C)nc3sc(C(=O)NC4CCCC4)c(N)c3c2-c2ccco2)c(C)c1	2	-8	13	-22	-4	6
Cc1sc(N)c(C#N)c1C	19	-6	37*	4	3	-5
Cc1cc2c(c(=O)n1CCCn1ccnc1)C(c1ccco1)C(C#N)=C(N)O2 (centres undefined)	6	-8	28*	-2	-4	-3
COc1cc(C=C2C(=O)c3ccccc3C2=O)ccc1O	15	3	10	.	3	-25
Cc1ccc(C(=O)Nc2sc(C)c(C)c2C(=O)c2ccccc2)cc1	-11	-19	-1	-20	-2	4
CC1CCC/C(=C\Nc2ccc(C(=O)O)c(O)c2)C1=O (centres undefined)	8	0	26	.	-6	9
CCOc1ccccc1NC(=O)C1CCN(c2ccc(S(=O)(=O)N3CCCC3)cc2)CC1	8	78*	-13	2	.	1
Cc1ccc(NC(=O)CSCC(=O)N2CCN(c3cccc(C(F)(F)F)c3)CC2)cc1	.	.	.	.	-6	.
CCCCn1c(-c2csc3ccccc23)n[nH]c1=S	15	95*	-7	-3	16	2
Cc1ccc(C(NC(=O)C(C)C)c2cc([N+](=O)[O-])c3cccnc3c2O)cc1 (centres undefined)	7	-5	14	53*	-1	9
O=C(NCc1ccco1)c1cc(=O)c2ccccc2o1	12	21	-9	7	0	4
COCCn1nnnc1C(c1cc2cc(OC)c(OC)cc2[nH]c1=O)N1CCN(c2ccc(O)cc2)CC1 (centres undefined)	10	-3	28*	33	-5	4
O=C(CCc1ccccc1)NNC(=O)c1ccc(Cl)cc1	0	-32	0	.	-1	.
Cc1cccc(N(C)S(=O)(=O)c2csc(C(N)=O)c2)c1	-11	42	-3	.	-1	.
Cc1cc(NC(=O)CN2C(=O)CC(c3ccco3)Sc3ccccc32)no1 (centres undefined)	-3	24	18	0	41*	5
O=C(Oc1cccc(C(=S)N2CCOCC2)c1)c1ccccc1	4	10	28*	.	-1	.
O=C1C(Nc2cccc(O)c2)=C(N2CCCCC2)C(=O)c2ccccc21	-3	54	10	59*	6	4
Cc1ccccc1N1C(=O)CC(Nc2ccc3c(c2)OCO3)C1=O (centres undefined)	3	15	30*	9	3	-2
COc1ccc(NC(=O)Cc2ccc(Cl)c(Cl)c2)cn1	0	-5	-1	3	3	4
O=C(CN1CCSCC1)N/N=C/c1cccc(Cl)c1	-5	-18	4	3	2	-5
Cc1sc(NC(=O)CN(C(=O)c2ccccc2F)C2CCCC2)c(C(N)=O)c1C	0	-2	0	.	4	.
Cc1ccc(SCC(=O)OCC(=O)NCCc2ccccc2)cc1C	.	.	.	.	2	.
CC(=O)N(C)c1ccc(NC(=O)/C=C/c2ccccc2Cl)cc1	0	95*	-7	22	1	-4
COc1ccccc1NC(=O)C(C)OC(=O)C1CCC(C(C)(C)C)CC1 (centres undefined)	.	.	.	.	2	.
COc1ccc(NC(=S)NNC(=O)c2ccco2)c(OC)c1	11	4	12	.	-1	.
